Assay outcomes as filed in PubChem BioAssay.
This is one part of a sample in which hits are shown more often than they occur.
RORg inh – blocks mouse ROR gamma transcriptional activity | Drosophila S2 Gal4-RORgamma UAS-luciferase reporter, 20 h | 310,000 compounds, 5.4% hits | AID 2551 | Potency, µM (top dose mostly 53.6 µM), for inactives: at the top dose activity change, negative = inhibition, hits mostly inhibitors | P51450; note: potency is the fitted concentration of half-maximal effect; % is set by controls: 0 for no effect and ±100 for the full control effect; nearly all actives have a fitted effect of over 60% in size
Target sequence (P51450 whole entry, looked up, the tested form may be a part): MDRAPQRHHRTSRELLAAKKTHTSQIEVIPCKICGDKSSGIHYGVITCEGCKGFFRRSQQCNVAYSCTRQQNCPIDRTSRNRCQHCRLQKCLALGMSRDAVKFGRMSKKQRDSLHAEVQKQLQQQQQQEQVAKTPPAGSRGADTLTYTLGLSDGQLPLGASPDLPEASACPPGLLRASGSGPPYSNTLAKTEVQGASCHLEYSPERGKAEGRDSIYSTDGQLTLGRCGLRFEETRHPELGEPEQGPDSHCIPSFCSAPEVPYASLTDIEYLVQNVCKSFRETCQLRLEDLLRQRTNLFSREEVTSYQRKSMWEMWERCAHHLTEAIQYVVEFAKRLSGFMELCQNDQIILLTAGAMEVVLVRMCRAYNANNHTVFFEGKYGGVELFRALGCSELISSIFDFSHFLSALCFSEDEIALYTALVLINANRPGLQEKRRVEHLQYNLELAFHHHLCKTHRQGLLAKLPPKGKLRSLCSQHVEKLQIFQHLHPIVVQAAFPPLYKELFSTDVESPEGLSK
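Stably transfected Drosophila Schneider cells are the test system, with ROR gamma fused to Gal4 and luciferase under UAS control; luminescence is read after 20 hr of 700 uM copper sulfate induction at ambient temperature.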
Gal4-VP16 FLuc – counter-screen for ROR gamma inhibitors: Gal4-VP16 reporter; AID 2546; Drosophila S2 Gal4-VP16 UAS-luciferase, luminescence, 20 h; 310,000 compounds, 3.5% hits; Potency, µM (series often up to 53.6 µM), for inactives: at the top dose activity, negative = inhibition, actives largely listed as inhibitors;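 note: Gal4-VP16 expression switched on by copper sulfate through the metallothionein promoter; potency is the fitted concentration of half-maximal effect; % is set by controls: 0 for no effect and ±100 for the full control effect; nearly all actives have a fitted effect of over 50% in size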
Integrin act MD – activates integrin-mediated alleviation for muscular dystrophy; alpha7betagal myoblasts, beta-gal FDG fluorescence, 48 h; Potency, µM (doses to about 38.3 µM), inactives show top-dose activation, most hits filed as activators; 350,000 compounds, 0.064% hits; AID 624291;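 note: potency is the fitted concentration of half-maximal effect; 100% = response of the positive control SU9516; nearly all actives have a fitted effect of over 60% in size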
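alpha7betagal+/- myoblasts (passage 13, 250/well) treated 48 h at 37C with compounds at 1:260 dilution of DMSO stock. Lysed, then beta-galactosidase activity read as FDG fluorescence (ex 480/em 540) after 30 min, with pre-read for autofluorescence.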
ERG Ets-DNA blk – blocks human ERG Ets domain binding to DNA. fluorescence polarization, His-ERG Ets domain / labelled DNA. Potency, µM (highest dose often 76.9 µM), inactives show at the highest dose FP activity, negative = inhibition, usual class: inhibitors. 370,000 compounds, 0.028% hits; active = well fitted inhibition curve with a large enough effect in the polarisation, with a control signal flat; inconclusive = small, poorly fitted or top-dose-only effect, or effect the other way, or a change in a side signal; inactive = no such curve, though single readings can be large or run the other way; the % refers to the polarisation;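 note: polarization taken with two DNA probes labelled with fluorescein and Texas red; potency is the fitted concentration of half-maximal effect; % of control where 0% means no effect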
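His-tagged ERG Ets domain (1 uM in the protein solution; 300mM KCl, 50mM Tris-HCl, 1mM EDTA, 1mM DTT, pH 7.5) received compound, then a probe mix of 5 nM fluorescein-DNA and 100nM Texas-615-DNA. Fluorescence polarization was read for both dyes.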
Giardia kill – Giardia lamblia killing; Giardia lamblia trophozoite viability; activity change, % at 7.66 µM, hits read low; 340,000 compounds, 0.15% hits; AID 540267; in the data active = activity change below about -80%; inconclusive = between about -30% and that limit;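 note: parasites exposed to compound for two days anaerobically before the ATP read; % is set by controls: 0 for no effect and ±100 for the full control effect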
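Killing of trophozoites was scored by loss of ATP luminescence after a 48 hrs anaerobic exposure to compounds at 37 deg C, using 100 cells per well.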
Starred values were filed as active, the others as inactive; u = inconclusive; x = no result shown; [ ] = another dose, or the depositor's remark. Unless noted, calls come from the whole dose curve; as a rule, active = well fitted curve in the direction sought with a large enough effect; inconclusive = small, poorly fitted or top-dose-only effect, or another doubt; inactive = no such curve, though single readings can be large; an effect the other way counts as inactive or inconclusive.

SMILES | RORg inh | Gal4-VP16 FLuc | Integrin act MD | ERG Ets-DNA blk | Giardia kill
COc1ccc(CCNC(=S)NC(=O)c2c(-c3ccccc3Cl)noc2C)cc1OC | 8.9µM* | u | 4% | 0% | 14
Cc1ccc(C(=O)NCc2ccco2)cc1Br | 24% | 7% | -2% | 15% | -2
COc1cccc(NC(=O)c2cnc(SCC(=O)NCc3ccc4c(c3)OCO4)n(C)c2=O)c1 | x | x | -13% | -3% | 9
Cc1ccc(Sc2ccc(N3CCCC(C(=O)Nc4ccc(Br)cc4)C3)nn2)cc1 (stereo not drawn) | x | x | x | -1% | x
CCOc1ccccc1NC(=S)N1CCC(c2nc3ccccc3o2)CC1 | 11µM* | u | 8% | 5% | -23
Cn1c(=O)n(Cc2ccccc2)c2ccccc21 | -3% | 14% | -31% | x | 5
Cc1ccc(OS(=O)(=O)c2ccccc2)c(/C=N/N=C2\NC(=O)C(C)S2)c1 (stereo not drawn) | 8.9µM* | 16µM* | -10% | 6% | -6
CC(=O)c1cccc(NC(=O)c2sc(-n3nc(C)c(CCC(C)C)c3C)nc2C)c1 | x | x | x | 1% | x
COc1cc(C2C(=O)N(C3CCC(C)CC3)CC(=O)N2CCc2ccc(Cl)cc2)ccc1OC(C)C (stereo not drawn) | x | x | x | 2% | x
O=C(N/N=C/c1cn(-c2ccccc2)nc1-c1ccc(F)cc1)c1ccc(Br)o1 | 1.8µM* | 2.5µM* | -10% | 6% | -1
S=C(NCc1ccccc1)Nc1ccncc1 | -11% | 14µM* | -30% | 18% | 14
CCC(C)C(NC(=O)OC(C)(C)C)C(=O)NC1COC2CC(n3cc(C)c(=O)[nH]c3=O)OC12 (stereo not drawn) | -4% | 0% | x | x | 1
C=CCNc1nnc(SC2CC(=O)N(c3ccc(OCCC)cc3)C2=O)s1 (stereo not drawn) | u | 18µM* | -61% | -1% | 5
Cc1ccc(NC(=S)NNC(=S)Nc2ccc(C)cc2C)cc1 | -42% | -12% | -29% | 23% | 2
NC(=O)CCCCC(N)=O | -10% | 3% | x | x | x
C/C(=N\NC(=S)NC1CCCCC1)c1ccc(OC(F)F)cc1OC(F)F | u | u | -40% | 15% | -2
COc1cccc(-c2nnc(NC(=O)C(C)C)o2)c1 | u | 16µM* | 6% | u | u
CCCn1c2ccccc2c2cnn(CC(=O)NCCc3ccc(OCC)c(OCC)c3)c(=O)c21 | x | x | x | 1% | x
Clc1cccc(Cl)c1/C=C/c1nc2ccccc2[nH]1 | 11µM* | u | 15% | -12% | u
O=C(/C=C/c1c(Cl)cccc1Cl)N1CCOCC1 | -18%[1.91 µM] | 10% | -23% | 7% | -18
COc1cccc(CNC(=O)C(=O)N2CCC3(CC2)OCCN3S(=O)(=O)c2ccc(C)cc2)c1 | x | x | 4% | 4% | 7
Cc1cccc(C)c1OCC(=O)NC1CC1 | u | -4% | 42% | -3% | -2
Cc1cc(-c2cc(C(=O)NCc3ccccc3)on2)nc(S(C)(=O)=O)n1 | 5µM* | u | -4% | 5% | -2
Cc1ccc2c(=O)cc(CSc3ncn[nH]3)[nH]c2c1C | x | x | x | -6% | x
CCCCCCCCNc1ncnc2ccccc12 | 2.2µM* | 0.35µM* | -26% | 6% | 5
SMILES | RORg inh | Gal4-VP16 FLuc | Integrin act MD | ERG Ets-DNA blk | Giardia kill
O=C(N/N=C/c1ccc[nH]1)c1ccccc1[N+](=O)[O-] | u | -88% | -4% | -10% | -10
O=C(CSc1ccc(Cl)cc1)N/N=C/c1cccnc1 | 30% | -14% | 0% | 6% | -6
O=C(NCCc1ccc(Cl)cc1)C1CCC(CNc2nc(=S)[nH]c3ccccc23)CC1 (stereo not drawn) | 11µM* | u | 26% | 12% | -25
COc1ccc(OCC(=O)N/N=C/c2cccc3cccnc23)cc1 | x | x | -43% | 9% | 9
COc1ccc(-n2ccnc2CN2CCCC(CO)(Cc3cccc(OC)c3)C2)cc1 (stereo not drawn) | 11µM* | -9% | -25% | -1% | -15
COc1ccc(F)cc1CN1CCN(C(=O)c2ccc(S(=O)(=O)N3CCCCCC3)cc2)CC1 | x | x | 13% | 0% | 1
Cc1nc(SCC(=O)NCC2CCCO2)c2c3c(sc2n1)CCCC3 (stereo not drawn) | 3.5µM* | 13µM* | -18% | 1% | u
CCCCC(=O)O[C@]1(C(=O)CO)[C@H](C)C[C@H]2[C@@H]3CCC4=CC(=O)C=C[C@]4(C)[C@@]3(F)[C@@H](O)C[C@@]21C | 7.9µM* | u | x | x | x
c1ccc(Nc2nc3ccccc3[nH]2)nc1 | 2µM* | u | -36% | -1% | -10
Cc1nn2c(Nc3ccc(F)cc3)c3c(nc2c1-c1ccccc1)CCC3 | 2.8µM* | u | 5% | 6% | 11
CC(C)(C)C1CCc2c(sc(NC(=O)CSc3ncn[nH]3)c2C#N)C1 (stereo not drawn) | u | 11µM* | -52% | 9% | -1
Cc1cc(C)n2nc(C(=O)OCC(=O)N(C)CC(=O)Nc3ccccc3Cl)nc2n1 | x | x | 0% | -13% | 4
COc1ccc(/C=C\c2nccc3c2[nH]c2ccccc23)cc1 | x | x | x | x | 2
CC(C)Oc1ccc(Br)cc1/C=N\NC(N)=S | 2µM* | 5µM* | 4% | 3% | -7
O=C(Cn1c(=O)n(Cc2ccccc2)c(=O)c2oc3ccccc3c21)Nc1ccc(Cl)cc1 | x | x | x | 3% | x
Nc1ccccc1C(=O)NNC(=O)C(=O)/C=C(\O)c1ccccc1 | 11µM* | u | 19% | 4% | 3
COc1ccc(CCC(=O)Nc2nc3ccccc3[nH]2)cc1 | 13% | 16% | -2% | 8% | 0
CCOc1ccc(N2C(=O)CC(Sc3ncccn3)C2=O)cc1 (stereo not drawn) | u | u | 4% | -2% | 2
Cn1nnc2c(N3CCN(Cc4ccccc4)CC3)ncnc21 | x | x | x | x | -12
COc1ccc2ccccc2c1/C=N/N1C(=O)CSC1=S | 7.9µM* | u | 9% | 50% | -10
